PubChem BioAssay AID2315 (National Center for Advancing Translational Sciences (NCATS), 2010)
About 27,000 (9.3%) of roughly 290,000 compounds were called active. The sample as a whole holds a higher share of actives than the screen did. Values without a mark were called inactive. Cut-off read from the data, not from the text of the source: active = inhibition mostly above about 28% (no sharp cut-off); inactive = mostly below about 43%.

Test: A qHTS for Small Molecule Inhibitors of Shiga Toxin; note: 0% is about no effect
Settings: Vero cells, Shiga toxin protein synthesis inhibition reporter; at 38.7 µM, hits give high values
`CC(CO)NCC12CC3CC(CC(C3)C1)C2` (stereo not given) showed an inhibition of 2.32%. In the case of `c1ccc(CN2CCC(N=C3NN=C(c4ccc5c(c4)OCCO5)CS3)CC2)cc1`, the inhibition is reported as 116% (active). With `COc1ccc(Cl)cc1NC(=O)c1cccc(N2C(=O)C3CC=CCC3C2=O)c1` (stereo not given) the inhibition was -4.45%. In the case of `CCCc1cc(C(=O)Nc2ccc(Cl)cn2)cs1`, the inhibition is reported as 57.6% (active). For `Cc1cc(C)n(CCNS(=O)(=O)c2ccc(Cl)cc2)n1`, the inhibition was -3.35%. With `Cc1cc(C(=O)N/N=C/c2ccc(N3CCOCC3)cc2)c(C)o1` the inhibition was 46.9%. Work on `COC(=O)c1ccc(NC(=O)c2ccccc2NS(=O)(=O)c2ccccc2)cc1` yielded an inhibition of 5.81%. In the case of `CCOC(=O)Nc1ccc(NC(=O)OCC)cc1`, the inhibition is reported as 52.3% (active). For `COC(=O)c1ccccc1SC1CC(=O)N(c2cccc(C)c2)C1=O` (stereo not given), the inhibition was 25.9%. In the case of `c1csc(-c2nnc(COc3ccc4c(c3)OCO4)o2)c1`, the inhibition is reported as 100% (active). Molecule `CCOC(=O)CCCN1CC(O)=C(c2nc3ccccc3s2)C1=N` has an inhibition of 21.6%. Molecule `CC(=O)Nc1ccc(N2C(=O)CC(Sc3nccc(C)n3)C2=O)cc1` (stereo not given) has an inhibition of -3.46%. `COc1ccc(-c2cn3ccc(C)cc3n2)cc1` showed an inhibition of -17.1%. In the case of `C=CCNC(=O)c1cc(-c2ccccc2O)on1`, the inhibition is reported as 98.8% (active). With `O=[N+]([O-])c1ccc2oc(-c3cccc(O)c3)nc2c1` the inhibition was 47.7% (active). In the case of `COc1ccc(CCNc2nc(-c3cccc(NC(C)=O)c3)cs2)cc1OC`, the inhibition is reported as 0.41%. `COc1ccc(/C(C)=N\NC(=O)c2ccc(-c3ccccc3)cc2)c(F)c1` showed an inhibition of 2.19%. Work on `COc1ccc(OCC(=O)NCCS(=O)(=O)N2CCN(c3ccc(F)cc3)CC2)cc1` yielded an inhibition of -4.29%. With `Cc1cc(OC(C)C(=O)NC2CC(C)(C)NC(C)(C)C2)c2c(C)cc(=O)oc2c1` (stereo not given) the inhibition was -4.82%. `CC(NC(=O)COc1ccc(-c2ccccc2)cc1)C1CCCO1` (stereo not given) gave an inhibition of 12%. For `O=C(O)c1ccc2c(c1)C(=O)N(c1ccc(/C=C/C(=O)c3ccccc3)cc1)C2=O`, the inhibition was 70.9% (active). With `Oc1ccc(-c2csc(Nc3cccnc3)n2)cc1` the inhibition was 121% (active). `O=c1o[nH]c(-c2ccccc2)c1N=Nc1c(F)cccc1Cl` gave an inhibition of -2.82%. For `COc1ccc(Cc2cc(-c3ccc(F)cc3)n[nH]c2=O)cc1`, the inhibition was 41.9% (active). `CN1C2CCC1CC(NC(=O)c1ccc([N+](=O)[O-])cc1)C2` (stereo not given) showed an inhibition of -5.48%. `COC(c1ccccc1)(c1ccccc1)C(Oc1nc(C)cc(C)n1)C(=O)O` (stereo not given) gave an inhibition of -2.84%. With `COc1ccc(S(=O)(=O)N2CCOC2CNC(=O)C(=O)NCc2ccncc2)cc1OC` (stereo not given) the inhibition was -13.1%. With `Oc1ccc(-n2nnnc2SCc2c(F)cccc2Cl)cc1` the inhibition was -2.08%. For `CC(=O)NC1CCN(CC(=O)Nc2nccs2)CC1`, the inhibition was -3.57%. In the case of `Cc1ccc(N2C(=O)CC(NCc3ccc4c(c3)OCO4)C2=O)cc1Cl` (stereo not given), the inhibition is reported as 110% (active). Molecule `CCOc1ccc(C(=O)Nc2c3c(nn2-c2ccccc2)CS(=O)(=O)C3)cc1` has an inhibition of -5.21%. With `CCOC(=O)N1CCN(Cc2nc3cc(NC(=O)CC)ccc3n2CC)CC1` the inhibition was -2.96%. With `Cc1cc(O)c(C(=O)/C=C/c2c(F)c(F)c(F)c(F)c2F)c(=O)o1` the inhibition was 68.6% (active). `CC(=O)C(C)n1cnc2scc(-c3ccc(C)cc3)c2c1=O` (stereo not given) gave an inhibition of -5.64%. Molecule `O=C(O)C1CCC(CNS(=O)(=O)c2ccc(Br)cc2)CC1` (stereo not given) has an inhibition of -6.36%. In the case of `CC(C)CC(=O)NC(=S)NCc1ccccc1`, the inhibition is reported as -1.98%. `Cc1cccnc1NC(=O)Cn1c(=O)oc2ccccc21` showed an inhibition of 30.2%. Molecule `COc1ccc([N+](=O)[O-])cc1N(CC(=O)Nc1ccccc1C(=O)N1CCOCC1)S(C)(=O)=O` has an inhibition of -1.77%. `O=C(NCCN1CCOCC1)c1ccc(/C=C2\Sc3ccccc3N(Cc3ccc(F)cc3)C2=O)cc1` gave an inhibition of -4.17%. Work on `Cc1oc2nc(SCC(=O)Nc3ccc(S(N)(=O)=O)cc3)nc(NC(=O)c3ccccc3)c2c1C` yielded an inhibition of -13.4%. With `CCOc1ccc(C(=O)NC(=S)Nc2ccc(NC(=O)C(C)C)cc2)cc1[N+](=O)[O-]` the inhibition was -4.8%. In the case of `O=C(c1cc(-c2ccc(O)cc2)on1)N1CCCc2ccccc21`, the inhibition is reported as 91.2% (active). In the case of `CN(c1ccc(O)cc1)c1nc(-c2cccnc2)cs1`, the inhibition is reported as 64.4% (active). With `Cc1ccc(OCC(=O)Nc2ccc(S(=O)(=O)Nc3ccccn3)cc2)cc1` the inhibition was 2.76%. With `COc1ccc([N+](=O)[O-])cc1N(CC(O)CN(CC(C)C)CC(C)C)S(=O)(=O)c1ccc(C)cc1` (stereo not given) the inhibition was 12.3%. With `CCCS(=O)(=O)Nc1ccc(-c2cn3c(n2)SCC3)cc1` the inhibition was 27.3%. For `COc1ccccc1OCCCC(=O)Nc1ccc2c(c1)OCCO2`, the inhibition was 20.5%. `COc1ccc(-c2noc(CSc3ccc(C)cc3)n2)cc1` showed an inhibition of 14.3%. `Cc1[nH]c2ccccc2c1C(=O)CN1CCCC(C)C1` (stereo not given) gave an inhibition of -6.74%. `O=C(Nc1ncc2c(n1)CC(c1ccco1)CC2=O)c1ccc(Cl)cc1` (stereo not given) showed an inhibition of 1.6%. In the case of `O=C(Nc1cccnc1Cl)c1cc(-c2ccccc2O)on1`, the inhibition is reported as 73.1% (active). With `Cc1cccc(C(=O)NNC(=O)c2cccc([N+](=O)[O-])c2)c1` the inhibition was 3.18%. In the case of `CS(=O)(=O)Nc1ccc(C2=NN(S(C)(=O)=O)C(c3cccs3)C2)cc1` (stereo not given), the inhibition is reported as 63.1% (active). In the case of `O=C(CSc1nnc2c(n1)[nH]c1ccccc12)NC1CCCCC1`, the inhibition is reported as -11%. `CC(C)Oc1ccc(Oc2ccc(C(F)(F)F)cn2)cc1` showed an inhibition of 1.31%. With `O=C(CC1SC(=Nc2ccccc2)N(Cc2ccccn2)C1=O)Nc1cccc(Cl)c1` (stereo not given) the inhibition was 44.2% (active). `NC(=O)C1CC(=O)N(c2ccc(OCC(=O)NCc3ccccc3)cc2)C1` (stereo not given) showed an inhibition of -19.2%. `O=C(O)CN1CCN(C(c2ccccc2)c2ccccc2)CC1` showed an inhibition of -10.2%. `O=C(CSc1nc2ccc([N+](=O)[O-])cc2[nH]1)c1ccc(Cl)cc1` gave an inhibition of -3.36%. In the case of `Cc1ccc(Cn2c(=N)c(S(=O)(=O)c3ccc(C)cc3)cc3c(=O)n4ccccc4nc32)cc1`, the inhibition is reported as -2.01%. With `COC(=O)c1c(NC(=O)c2cccs2)sc2c1CCCC2` the inhibition was 35.1%. `O=C(Nc1ccccc1-c1ccccc1)c1ccccc1[N+](=O)[O-]` gave an inhibition of 2.33%. `CC(NC(=O)Cn1cc(C(F)(F)F)cc(Cl)c1=O)c1ccccc1` (stereo not given) showed an inhibition of -1.42%. For `COc1ccc2oc(=N)c(C(=O)Nc3ccc(Br)cc3)cc2c1`, the inhibition was 14.3%. Molecule `COc1ccc(N2CCN(C(=O)CCc3nc(-c4ccc(C)cc4)no3)CC2)cc1` has an inhibition of -8.71%. In the case of `Cc1ccc(OCC(=O)Nc2nnc(-c3ccco3)s2)cc1`, the inhibition is reported as 4.17%. `COc1cc(CO)ccc1OCC(=O)Nc1cccc2ccccc12` gave an inhibition of -2.74%. For `O=C(CSC(=S)N1CCCCC1)c1c(F)cccc1F`, the inhibition was 61.7% (active). `CC(=O)c1ccc2c(c1)OCCOCCOc1ccc(C(C)=O)cc1OCCOCCO2` showed an inhibition of -5.3%. In the case of `Cc1cccc(N=C2NN=C(c3c[nH]c4ccccc34)CS2)c1`, the inhibition is reported as 42.1% (active). `N#Cc1ccc(CSc2nnc3ccccn23)cc1` showed an inhibition of -7.41%. In the case of `CC1(C(=O)N/N=C/c2cc3c(cc2Br)OCO3)CC1(Br)Br` (stereo not given), the inhibition is reported as -11.8%. With `Cc1ccc2nc(-c3ccc(NC(=O)c4cccnc4)cc3)oc2c1` the inhibition was 142% (active). Work on `CC(C)Oc1ccc(CN2CCC(n3nccc3NC(=O)c3cccnc3)CC2)cc1` yielded an inhibition of -10.5%. With `Cc1cccc(NC(=O)c2nc[nH]c2C(=O)NCC(=O)OCc2ccccc2)c1` the inhibition was -6.49%. `Cc1cccc(NC(=S)NCCc2ccc(Cl)cc2)c1C` showed an inhibition of 41.2%. `COc1ccc(C(C)NC(=S)NC2CCCCC2)cc1OC` (stereo not given) showed an inhibition of -35.1%. Work on `COC(=O)c1ccc(OC(=O)c2cnccn2)cc1` yielded an inhibition of -3.05%. With `CCOC(=O)Nc1ccc(S(=O)(=O)N(C)C(C)C)cc1` the inhibition was -22.3%. Molecule `COc1ccc(C2CC(c3cccs3)=NN2C(=O)CSc2nnc(N)s2)cc1OC` (stereo not given) has an inhibition of -6.81%. In the case of `COc1ccc(CCNC(=O)CCNS(=O)(=O)c2cc(Br)cnc2N)cc1OC`, the inhibition is reported as -6.21%. With `O=C(CCS(=O)(=O)c1ccc(Br)cc1)NCCc1ccc(Cl)cc1` the inhibition was -14.4%. With `CSc1nnc(NC(=O)c2nc(S(=O)(=O)Cc3ccc(C)cc3)ncc2Cl)s1` the inhibition was 85.5% (active). Molecule `O=C(O)CCc1cccnc1` has an inhibition of -4.95%. `O=S(=O)(N/N=C\c1cccn1-c1ccccc1)c1ccc2ccccc2c1` showed an inhibition of -11.6%. `CCCCOc1ccc(CSC(=N)N)cc1[N+](=O)[O-]` gave an inhibition of -5.85%. With `COc1ccccc1CCCNC(=O)C1CCC(=O)N(CCN2CCOCC2)C1` (stereo not given) the inhibition was -25.5%. Molecule `CC(C)C(C)NC(=O)COc1nc2ccccc2nc1N(C)C1CCCCC1` (stereo not given) has an inhibition of -16.3%. In the case of `CN1OC(COC(=O)c2ccc(Cl)cc2)CC1c1ccccc1` (stereo not given), the inhibition is reported as 50.7% (active). For `Cc1ccc2c(c1)C1CN(C)CCC1N2C(=S)Nc1ccc(Cl)cc1Cl` (stereo not given), the inhibition was 14.7%. Molecule `CCC(=O)c1cc2c(cc1NC(=O)c1cccs1)OCCO2` has an inhibition of -21.9%. For `CCOC(=O)[C@@H]1[C@H]2COc3cc(OC)ccc3[C@H]2N2C(=O)N(c3ccc(F)cc3)C(=O)[C@]12C`, the inhibition was -4.71%. For `O=C1c2ccccc2C(=O)C1c1ccccc1F`, the inhibition was -16.3%. Molecule `CCOC(=O)N1CCN(S(=O)(=O)c2ccc(OC)cc2)CC1` has an inhibition of -26%. `O=C1N=C(N2CCc3ccccc3C2)S/C1=C\c1ccc(O)cc1` gave an inhibition of 33%.
